Reference: PubChem BioAssay AID1347417 (National Center for Advancing Translational Sciences (NCATS), 2020)
Among all 120,000 compounds or so, about 5,300 (4.4%) were called active. A call without a number means that no potency is given here. About 22% were inconclusive and are not listed. The sample holds actives, similar compounds and a random draw of the others, so the mix is not that of the screen. Values without a mark were called inactive. Calls come from the whole dose curve; as a rule, active = well fitted inhibition curve with a large enough effect; inconclusive = small, poorly fitted or top-dose-only effect; inactive = no such curve, though single readings can be large or run the other way.

Assay: qHTS Primary assay for Inhibitors of Plasmodium falciparum Dd2 growth in vitro; note: nearly all actives have a fitted effect of over 65% in size
Conditions: P. falciparum Dd2 growth, SYBR Green, 72 h; series mostly up to 28.9 µM
Method in brief: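 Readout: SYBR Green fluorescence, 485 nm excitation, 535 nm emission, after ~16 h lysis at 37C. Before that, Dd2-infected red cells (2.5% hematocrit) grew 72 h with compound, 29 uM top final concentration.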
Potency is the fitted concentration of half-maximal effect.

Structure (SMILES) | Potency | activity, negative = inhibition | outcome
Cc1ccccc1C(=O)N[C@@H]1CN(c2ncccn2)C[C@H]1CO | inactive | – | –
CCOc1ccc(NC(=O)C2CCN(S(=O)(=O)c3cc(-c4noc(C)n4)ccc3C)CC2)cc1 | 3.98 µM (active) | – | –
CCOC(=O)c1ccc(NC(=O)Cn2nc3c(cc2=O)CN(C(C)=O)CC3)cc1 | inactive | – | –
CNC(=O)[C@@H]1CN(C(=O)C2CC=CCC2)C[C@H]1c1nc(C)no1 (stereo partly drawn) | inactive | – | –
COc1ccc(Cl)cc1NC(=O)Cn1c(=O)c2ccccc2n2nncc12 | inactive | – | –
CC(C)(C)CC(=O)Nc1ccc2c(N3CCOCC3)ncnc2c1 | inactive | – | –
CCOC(=O)C1CCN(C(=O)C2(c3ccc(NS(C)(=O)=O)cc3)CCCCC2)CC1 | inactive | – | –
O=c1n(CC2CC2)nc2n1CCC(NS(=O)(=O)Cc1ccccc1)CC2 (stereo not drawn) | inactive | – | –
O=C(c1ccc(C(F)(F)F)cc1)N1CCc2nc(C3CC3)nc(-c3ccc(Cl)cc3)c2C1 | inactive | – | –
O=C(Cn1cccc1-c1nc(-c2ccccc2)no1)Nc1ccccc1F | 3.98 µM (active) | – | –
COc1cccc(CN2CCN(Cc3ncccc3C)CC2)c1O | inactive | – | –
COc1ccc(S(=O)(=O)N[C@H]2C[C@H]3C(=O)NC[C@@H](CCC(=O)N4CCc5ccccc54)N3C2)cc1 | inactive | – | –
N#Cc1cccc(CN2CCC(C3=NC(O)c4cc(F)ccc4N3)CC2)c1 (stereo not drawn) | inactive | – | –
COc1ccc(CCNC(=O)c2ccc3c(c2)nc(C)n3-c2ccc(Br)cc2)cc1OC | inactive | – | –
O=[S+]([O-])(Nc1cccnc1)c1ccc2c(c1)OCCN(Cc1ccc(F)cc1)C2 | inactive | – | –
CN(Cc1ccccc1)C(=O)C1CCCN(c2cnn(Cc3ccccc3)c(=O)c2)C1 (stereo not drawn) | inactive | – | –
CCC1(N2CCN(C(=O)c3ccc(C(F)(F)F)s3)CC2)CCN(C(=O)NC)C1 (stereo not drawn) | inactive | – | –
Cc1nn2c(c1-c1ccccc1N1CCCC1)N(C(=O)c1ccc(Oc3ccccc3)cc1)CCC2 | inactive | – | –
COc1ccccc1Oc1ncccc1CNC(=O)c1ccc2n[nH]nc2c1 | inactive | – | –
CC(=O)N(C1CC1)C1CCOC2(CCN(C(=O)C3(c4ccccc4)CC3)CC2)C1 (stereo not drawn) | inactive | – | –
COc1cccc([S+](=O)([O-])N2CCC3(C2)C(=NC2CCCCC2)NC(=O)N3c2cccnc2)c1 (stereo not drawn) | inactive | – | –
CCOc1ccc(NC(=O)c2cnn(-c3ccccc3)c2-n2cccc2)cc1 | inactive | – | –
O=C1CCC2(CCN(Cc3ccc4[nH]ccc4c3)CC2)CN1CCc1ccccc1 | 7.08 µM (active) | – | –
O=C(CC1CCCC1)N1CCOc2ccc(CN3CCc4ccccc4C3)cc2C1 | 5.01 µM (active) | – | –
CSc1nccc(N2CCC(c3nccn3Cc3cccnc3)CC2)n1 | inactive | – | –

Structure (SMILES) | Potency | activity, negative = inhibition | outcome
CCn1ncnc1C(C)NC1CCC2(CCNCC2)CC1 (stereo not drawn) | inactive | – | –
Cc1noc([C@@H]2CN(Cc3ccc(C)o3)C[C@H]2CO)n1 | inactive | – | –
Cc1ccc(NC(=O)Cn2cccc2-c2nc(-c3ccc4c(c3)OCO4)no2)cc1Cl | inactive | – | –
Cc1nc(N2CCC(NC(=O)c3cnccn3)CC2)cc(C(F)(F)F)n1 | inactive | – | –
CC(=O)Nc1ccc2nc(SCCOc3cc(C)cc(C)c3)sc2c1 | inactive | – | –
CN(C)C[C@@H]1CN(C)C[C@H]1NC(=O)c1cc2ccccc2[nH]1 | inactive | – | –
COc1ccc(-c2nc(-c3ccccc3)nc3c2CN(C(=O)c2ccc(C)cc2)CC3)cc1 | 11.2 µM (active) | – | –
O=C1CC(c2ccccc2)N(C(=O)CNC(=O)NCc2ccc(F)cc2)CCCCCN1 (stereo not drawn) | inactive | – | –
COc1ccc(CCC(=O)NCc2ccc3c(c2)CCN3C(=O)c2ccc(F)cc2)cc1 | 4.47 µM (active) | – | –
CCc1cc(=O)n(CC(=O)Nc2ccc(OC)c(OC)c2)c(N2CCOCC2)n1 | inactive | – | –
CC1=C[C@@H](CNC(C)C)[C@H](C(C)C)C[C@H]1Cc1nnc(-c2ccc(N(C)C)cc2)o1 | 3.55 µM (active) | – | –
Cc1cccnc1NC(=O)C1c2ccccc2C(=O)N(C2CCCC2)C12CCCC2 (stereo not drawn) | inactive | – | –
O=c1[nH]c(N2CCOCC2)nc2c1CCN(Cc1cccc(F)c1)CC2 | – | – | inactive [at 5.79 µM]
Cc1noc(C)c1-c1cc2cc(CNC3CCOCC3)oc2c(NC2CCN(C)CC2)n1 | – | -7.72% [at 44.1 µM] | –
CC(=O)N1CCCN(Cc2nnc(C(=O)N3CCC[C@@H]3C(c3ccccc3)c3ccccc3)n2-c2ccccc2)CC1 | inactive | – | –
CCn1cc(S(=O)(=O)N2CCC3(CC2)CN(Cc2ccc(OC)cc2)C3=O)cn1 | inactive | – | –
Cn1ccnc1C(=O)N1CCCCCCNC(=O)[C@@H]2CCCC[C@@H]21 | inactive | – | –
Cc1ccc(C(=O)N2CCc3cc(CNC(=O)c4ccc(Br)cc4)ccc32)cc1 | inactive | – | –
Cc1c(CNC(=O)c2ccc3c(c2)[nH]c(=O)n3C2CCC(O)CC2)cnn1C (stereo not drawn) | inactive | – | –
O=C(NCCc1ccc(Cl)cc1)c1ccc2nc(CCc3ccccc3)oc2c1 | inactive | – | –
COCC(=O)Nc1nc2c(s1)C[C@@H]1[C@](C)(CO)[C@H](O)CC[C@@]1(C)[C@@H]2CC(=O)NCCN1CCOCC1 | inactive | – | –
COC[C@@H]1CN(C(=O)Cc2ccc(OC)cc2)C[C@H]1C(N)=O | inactive | – | –
Oc1ccccc1CN1CCOC[C@H]1c1ncc(-c2ccc(C(F)(F)F)cc2)[nH]1 | 1.26 µM (active) | – | –
Fc1cccc(CN2CCC(N3CC(OCC4CC4)C34CCCCC4)CC2)c1 (stereo not drawn) | 0.501 µM (active) | – | –
O=C(CSc1nccn1-c1ccc(F)cc1)Nc1cccc2ccccc12 | inactive | – | –

Structure (SMILES) | Potency | activity, negative = inhibition | outcome
Cc1cc(C)cc(NC(=O)Cn2nc3n(c2=O)CCCC3)c1 | inactive | – | –
COc1ccc2nc(C[C@@H]3C[C@@H](C(C)C)[C@H](CNC(=O)CC(C)(C)CC(=O)O)C=C3C)[nH]c2c1 | inactive | – | –
Cc1cc(C)n(-c2cccc(CN(C)Cc3nc(-c4ccccn4)no3)c2)n1 | inactive | – | –
FC(F)(F)c1cccc(-c2cc(C3=CCOCC3)c3cncn3c2)c1 | 14.1 µM (active) | – | –
Cn1ncc(N2CCC(C(=O)N3CC=C(c4ccccc4)CC3)C2)cc1=O (stereo not drawn) | inactive | – | –
CCOc1ccccc1N(CC)C(=O)Nc1cn(C)c(=O)c2ccccc12 | inactive | – | –
O=C(NCc1ccc2c(c1)OCO2)c1noc(-c2ccc(F)cc2)n1 | inactive | – | –
CC(C)(C)OC(=O)N1CCC(c2c(C(=O)NCCc3ccsc3)cnn2-c2ccc(F)cc2F)CC1 | 8.91 µM (active) | – | –
Cn1cnc(C(=O)N2CCC(OC3CCN(S(C)(=O)=O)CC3)CC2)c1 | inactive | – | –
CCn1cnnc1CC1CCN(C(=O)c2cc(-c3ccc(F)cc3)nc3ccccc23)CC1 | inactive | – | –
COc1ccccc1OCCNC(=O)c1cn2ccnc(-c3ccc(C)cc3)c2n1 | inactive | – | –
CC(C)CCN1CCC2(C1)C(=NC1CCCCC1)NC(=O)N2c1cc(F)cc(F)c1 (stereo not drawn) | 8.91 µM (active) | – | –
CNc1ccc(OC2CCN(C(=O)NCCc3ccccc3)CC2)nc1 | inactive | – | –
CCN1c2cc(C(=O)Nc3ccc(OC)c(F)c3)ccc2C(=O)N2CCCCC21 (stereo not drawn) | inactive | – | –
CC1(C)[C@H](Cc2cc(-c3ccccc3)on2)C[C@@H]1NCC1CC1 | 12.6 µM (active) | – | –
O=C(NCc1ccco1)N1CC2CC(C1)[C@H]1CCCC(=O)N1C2 (stereo partly drawn) | inactive | – | –
CCn1cnnc1CC1CCN(C(=O)C2CCN(Cc3nc(-c4cccc(C)c4)oc3C)CC2)CC1 | 3.16 µM (active) | – | –
CCOc1cc(C(=O)N2CCC[C@H]2c2nc(-c3ccc(F)cc3)no2)cc(OCC)c1OCC | inactive | – | –
CN1c2cc(C(=O)Nc3ccccc3)ccc2C(=O)N2CCCCCC21 (stereo not drawn) | inactive | – | –
O=C(CN1CC2CC(C1)[C@H]1CCCC(=O)N1C2)N1CCN(c2ccccn2)CC1 (stereo partly drawn) | inactive | – | –
OCc1cccc(-c2cc(C3=CCOCC3)c3cncn3c2)c1 | inactive | – | –
CNC(=O)[C@@H]1C[C@H](n2cc(CN(C)C(=O)c3cccc(F)c3F)nn2)CN1 | inactive | – | –
O=C(Nc1ccc2ncnc(N3CCCCC3)c2c1)c1cccc(Cl)c1 | inactive | – | –
Cc1cc(C[C@@H]2COC[C@@H]2NC(=O)c2ccc3nc(C)[nH]c3c2)on1 | inactive | – | –
CCNc1ncc(CN2CCN(c3cccc(C(F)(F)F)c3)CC2)cn1 | 11.2 µM (active) | – | –

Structure (SMILES) | Potency | activity, negative = inhibition | outcome
CS(=O)(=O)N1CCC(F)(c2nc(-c3ccccc3)no2)CC1 | inactive | – | –
COc1cc2c(=O)c(S(=O)(=O)c3ccc(C(C)C)cc3)cn(Cc3ccccc3C)c2cc1OC | 8.91 µM (active) | – | –
O=C(c1cccc(Cl)c1)N1CCC2(CC1)NCc1ccccc1NC2=O | inactive | – | –
Cc1ccc(-n2c(C3CCN(C(=O)c4ccccc4C(F)(F)F)CC3)n[nH]c2=O)cc1 | inactive | – | –
Cc1ccccc1-c1[nH]nc2ncc(-c3ccccc3)nc12 | 3.98 µM (active) | – | –
CCc1ccc(Nc2nn3c(=O)c4cc5c(cc4nc3s2)OCO5)cc1 | inactive | – | –
Cc1ccc(NC(=O)C(=O)NCC(c2cccnc2)N2CCOCC2)cc1 (stereo not drawn) | inactive | – | –
O=C(Nc1ccc2nc(SCCOc3ccccc3)sc2c1)c1ccco1 | 4.47 µM (active) | – | –
COc1ccccc1-c1cc(C(F)(F)F)nc(S(=O)(=O)CCCC(=O)Nc2cc(C)ccc2O)n1 | inactive | – | –
CCOC(=O)N1CCc2c(sc3c2C(=O)NC(c2ccccc2F)N3)C1 (stereo not drawn) | inactive | – | –
COc1ccccc1Nc1cnc2ccc(-c3ccc(OC)c(OC)c3)nn12 | 1.12 µM (active) | – | –
COc1ccc(N2CCN(C(=O)c3cn(C)c4ccc(S(=O)(=O)N5CCOCC5)cc4c3=O)CC2)cc1 | inactive | – | –
O=C(N[C@@H]1CCOC[C@H]1Oc1ccccn1)c1cc(C2CC2)no1 | inactive | – | –
CN(C)c1cccc(C(=O)Nc2nc3ccc(S(=O)(=O)NC(C)(C)C)cc3s2)c1 | 11.2 µM (active) | – | –
CCn1ncc(N2CCC(NC(=O)CCOC)CC2)cc1=O | inactive | – | –
CCOc1ccccc1CNC(=O)C1CCCN(S(=O)(=O)c2ccc3c(ccn3C)c2)C1 (stereo not drawn) | inactive | – | –
CC1=C[C@@H](CNC(C)C)[C@H](C(C)C)C[C@H]1Cc1nnc(-c2ccncc2)o1 | inactive | – | –
NCC(=O)N1Cc2ccccc2CC2(CCCCN2CC2CCOCC2)C1 (stereo not drawn) | inactive | – | –
CC(=O)NCC1Cn2cccc2CN1Cc1ccccc1 (stereo not drawn) | inactive | – | –
O=C(CCCN1C(=O)C(c2ccccc2)Oc2cccnc21)NCCc1noc(-c2ccncc2)n1 (stereo not drawn) | inactive | – | –
Cn1c(=O)n(C)c2cc(NS(=O)(=O)c3ccc(F)cc3)ccc21 | inactive | – | –
Cc1ccc(C(=O)Nc2ccc3[nH]c(=O)c(=O)[nH]c3c2)cc1 | inactive | – | –
Cc1ccsc1-c1[nH]nc2ncc(-c3ccccc3O)nc12 | inactive | – | –
